{"source": "paper PMC6212790", "about": "“How bacterial xenogeneic silencer rok distinguishes foreign from self DNA in its resident genome”", "note": "In all, about 33,000 sequences were measured (“e-score”: median about -0.037, highest 2% from about 0.34 on). Only a selection was taken, and the highest values are over-represented in it overall.", "data": [{"biological_target": "T1, GST-Rok (full length) (Bacillus subtilis subsp. subtilis str. …, UniProt O34857 1-191)", "T1 sequence": "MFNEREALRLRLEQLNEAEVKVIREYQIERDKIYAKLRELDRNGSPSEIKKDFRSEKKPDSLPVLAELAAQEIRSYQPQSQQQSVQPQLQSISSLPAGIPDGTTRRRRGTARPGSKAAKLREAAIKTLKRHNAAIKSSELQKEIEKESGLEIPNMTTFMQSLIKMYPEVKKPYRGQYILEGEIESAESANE", "assay": "protein binding microarray; Rok is a gene silencer of Bacillus subtilis; high values mean tight binding", "details": "protein: recombinant; tags: GST (pTH5325, pDEST15-Magic modified); dsDNA, one strand shown", "in_short": "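Every oligonucleotide joins a 25-mer constant primer to a 35-mer variable part drawn from a de Bruijn sequence of order 10, so each non-palindromic 8-mer appears at least 32 times and each palindromic 8-mer 16 times. The preference for every 8-mer is reported as a unitless, rank-based enrichment score (E-score). This score spans 0.5 for the most favored 8-mer to −0.5 for the most disfavored.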", "units": {"binding signal": "E-score"}, "values": [{"sequence": "GGATAGTA", "binding signal": 0.208}, {"sequence": "AATACTAT", "binding signal": 0.359}, {"sequence": "CATGCTGA", "binding signal": -0.132}, {"sequence": "ACATCGGA", "binding signal": 0.06}, {"sequence": "CCTAGTAG", "binding signal": 0.233}, {"sequence": "TAAATATA", "binding signal": 0.394}, {"sequence": "GTAGTAAC", "binding signal": 0.321}, {"sequence": "AATCGATA", "binding signal": 0.281}, {"sequence": "AGACTATC", "binding signal": 0.0106}, {"sequence": "CGGAAATC", "binding signal": 0.0575}, {"sequence": "TTATTAAA", "binding signal": 0.168}, {"sequence": "TAATTATA", "binding signal": 0.385}, {"sequence": "ACTTACAT", "binding signal": 0.349}, {"sequence": "ATCTAGCC", "binding signal": 0.178}, {"sequence": "AGTACTGC", "binding signal": 0.114}, {"sequence": "GTATATGA", "binding signal": 0.216}, {"sequence": "TAGTAGAA", "binding signal": 0.439}, {"sequence": "CTTATACA", "binding signal": 0.283}, {"sequence": "ATATACCG", "binding signal": 0.385}, {"sequence": "ATGAAGTC", "binding signal": -0.0225}, {"sequence": "CGATGGAA", "binding signal": 0.0214}, {"sequence": "GAATTCTC", "binding signal": -0.0203}, {"sequence": "ATGAGGGC", "binding signal": -0.183}, {"sequence": "CGCCTTCA", "binding signal": 0.0118}, {"sequence": "CTGTCTAA", "binding signal": -0.0397}, {"sequence": "CAATGATG", "binding signal": 0.161}, {"sequence": "CAAATATC", "binding signal": 0.285}, {"sequence": "CACTACAG", "binding signal": -0.0355}, {"sequence": "AACCGTAG", "binding signal": 0.0498}, {"sequence": "CTATACTC", "binding signal": 0.137}, {"sequence": "CTCTATCA", "binding signal": -0.0321}, {"sequence": "TAACTAAA", "binding signal": 0.151}, {"sequence": "CTGATAAG", "binding signal": 0.0753}, {"sequence": "GATAGCGA", "binding signal": 0.106}, {"sequence": "GTATTTGA", "binding signal": 0.0869}, {"sequence": "GGAATCAA", "binding signal": 0.103}, {"sequence": "AGATTGGC", "binding signal": 0.136}, {"sequence": "CACCTAAC", "binding signal": 0.06}, {"sequence": "AAATAGTT", "binding signal": 0.4}, {"sequence": "CCTAATTC", "binding signal": 0.0288}, {"sequence": "AAAAACTT", "binding signal": -0.0545}, {"sequence": "AGTATTTA", "binding signal": 0.344}, {"sequence": "AATCAATG", "binding signal": 0.0424}, {"sequence": "ATGATTGA", "binding signal": 0.0352}, {"sequence": "ATTTACTC", "binding signal": 0.0747}, {"sequence": "ACCGGTAG", "binding signal": 0.374}, {"sequence": "CCAAATGG", "binding signal": -0.148}, {"sequence": "ATTATACC", "binding signal": 0.269}, {"sequence": "GGTTACTA", "binding signal": 0.163}, {"sequence": "TCTACTAA", "binding signal": 0.353}, {"sequence": "AATGTATG", "binding signal": 0.272}, {"sequence": "TAAGCCTA", "binding signal": -0.0764}, {"sequence": "ATGTAGAA", "binding signal": 0.423}, {"sequence": "ATTTTCTG", "binding signal": -0.139}, {"sequence": "CTTACTAA", "binding signal": 0.222}, {"sequence": "GGGTAGTA", "binding signal": 0.238}, {"sequence": "AAAACCTA", "binding signal": 0.255}, {"sequence": "CTACAGAC", "binding signal": 0.12}, {"sequence": "CTTTTATC", "binding signal": 0.118}, {"sequence": "ATACATAT", "binding signal": 0.399}, {"sequence": "CTGTCCAC", "binding signal": -0.116}, {"sequence": "GTCTATCA", "binding signal": -0.00992}, {"sequence": "TATAATAA", "binding signal": 0.33}, {"sequence": "AAATAGTC", "binding signal": 0.119}, {"sequence": "GTATTTTA", "binding signal": 0.411}, {"sequence": "ACGATTCA", "binding signal": -0.00504}, {"sequence": "CACTAATG", "binding signal": 0.154}, {"sequence": "GATTGTAC", "binding signal": 0.317}, {"sequence": "CCAGCATA", "binding signal": -0.0442}, {"sequence": "CGAAACCA", "binding signal": -0.108}, {"sequence": "ATATATGG", "binding signal": 0.299}, {"sequence": "GTACATAC", "binding signal": 0.28}, {"sequence": "AGATATAT", "binding signal": 0.395}, {"sequence": "AGAGCTTA", "binding signal": -0.044}, {"sequence": "AGTTTTAC", "binding signal": 0.301}, {"sequence": "GAGAACAA", "binding signal": -0.119}, {"sequence": "GAACTCGC", "binding signal": -0.0505}, {"sequence": "CTAGTAAC", "binding signal": 0.303}, {"sequence": "CAATAGAC", "binding signal": 0.089}, {"sequence": "AAGGTAGG", "binding signal": 0.133}, {"sequence": "AGTACTGG", "binding signal": 0.156}, {"sequence": "ATATATAT", "binding signal": 0.471}, {"sequence": "TCCTATCA", "binding signal": 0.123}, {"sequence": "AGTTATGG", "binding signal": 0.209}, {"sequence": "ATGGTACG", "binding signal": 0.183}, {"sequence": "CAGAGTTA", "binding signal": -0.0506}, {"sequence": "ATACTATC", "binding signal": 0.378}, {"sequence": "CAAAACTA", "binding signal": 0.383}, {"sequence": "CATATATG", "binding signal": 0.343}, {"sequence": "CGTTTTAA", "binding signal": 0.191}, {"sequence": "GTTTCCAA", "binding signal": 0.0167}, {"sequence": "ACCGTACT", "binding signal": 0.0822}, {"sequence": "ATAGTCTG", "binding signal": 0.347}, {"sequence": "AAGACGTA", "binding signal": 0.132}, {"sequence": "ATTAATAA", "binding signal": 0.182}, {"sequence": "CGGCGGTC", "binding signal": -0.184}, {"sequence": "AATAGCTG", "binding signal": 0.206}, {"sequence": "ACAACTAC", "binding signal": 0.311}, {"sequence": "CTATTATC", "binding signal": 0.214}, {"sequence": "GAACTACC", "binding signal": 0.338}, {"sequence": "TATATTAA", "binding signal": 0.364}, {"sequence": "ATTCCTAC", "binding signal": 0.201}, {"sequence": "AAATCTCG", "binding signal": 0.144}, {"sequence": "ACGGTAAA", "binding signal": 0.349}, {"sequence": "ACCTATTG", "binding signal": 0.182}, {"sequence": "AATTTTAC", "binding signal": 0.355}, {"sequence": "GATAGTAA", "binding signal": 0.406}, {"sequence": "GAACCAGC", "binding signal": -0.148}, {"sequence": "ATGTCCGG", "binding signal": -0.00967}, {"sequence": "GTAGTAAA", "binding signal": 0.348}, {"sequence": "TACGTATA", "binding signal": 0.35}, {"sequence": "CTTTCTAC", "binding signal": 0.444}, {"sequence": "ACGTAAAG", "binding signal": 0.0236}, {"sequence": "CGTTCCTC", "binding signal": -0.0344}, {"sequence": "CCAACTGC", "binding signal": -0.00979}, {"sequence": "ATAGGTCA", "binding signal": 0.156}, {"sequence": "TTTAGAAA", "binding signal": 0.183}, {"sequence": "ATAACATG", "binding signal": 0.152}, {"sequence": "AAGGTTGT", "binding signal": -0.00326}, {"sequence": "CTAACGCA", "binding signal": 0.101}, {"sequence": "CACCTATA", "binding signal": 0.214}, {"sequence": "AGCTGCTC", "binding signal": -0.187}, {"sequence": "CGAACGTA", "binding signal": 0.0863}, {"sequence": "TAAAGCCA", "binding signal": -0.0305}, {"sequence": "CGCATTCC", "binding signal": -0.192}, {"sequence": "ATTAGATA", "binding signal": 0.367}, {"sequence": "ATTAATCA", "binding signal": 0.232}, {"sequence": "CCTGGCGA", "binding signal": -0.199}, {"sequence": "AGGTTCAT", "binding signal": -0.0409}, {"sequence": "AATGTAGG", "binding signal": 0.174}, {"sequence": "CATTTCTA", "binding signal": 0.288}, {"sequence": "CTAACATA", "binding signal": 0.186}, {"sequence": "TAGCTTCA", "binding signal": 0.13}, {"sequence": "AATTTCTA", "binding signal": 0.344}, {"sequence": "GAAATACC", "binding signal": 0.175}, {"sequence": "GCCCACTA", "binding signal": 0.00538}, {"sequence": "AAGCCTGA", "binding signal": -0.131}, {"sequence": "TAACTATA", "binding signal": 0.341}, {"sequence": "GATATGGA", "binding signal": 0.139}, {"sequence": "CTGTAGAC", "binding signal": 0.117}, {"sequence": "ATTGTATA", "binding signal": 0.32}, {"sequence": "AGCCCTTA", "binding signal": -0.135}, {"sequence": "GATACAGA", "binding signal": -0.0115}, {"sequence": "CGTGCGAG", "binding signal": -0.181}, {"sequence": "GATATATA", "binding signal": 0.365}, {"sequence": "AGTTACCC", "binding signal": 0.179}, {"sequence": "GTAGCTAA", "binding signal": 0.373}, {"sequence": "ATTAGTAG", "binding signal": 0.321}, {"sequence": "GTATACTA", "binding signal": 0.378}, {"sequence": "ACGGAGCG", "binding signal": -0.13}, {"sequence": "ATGATAGA", "binding signal": 0.342}, {"sequence": "GGTACAAC", "binding signal": -0.0759}, {"sequence": "AACCTACG", "binding signal": 9.3e-05}, {"sequence": "AATAACTG", "binding signal": 0.195}, {"sequence": "AGTTCTAA", "binding signal": 0.15}, {"sequence": "TCCTACAA", "binding signal": 0.0302}, {"sequence": "AGGTAGTC", "binding signal": 0.0956}, {"sequence": "GGTAGTAC", "binding signal": 0.339}, {"sequence": "AGGAAGAA", "binding signal": -0.0233}, {"sequence": "ACTTGTAT", "binding signal": 0.236}, {"sequence": "CGTAGTTA", "binding signal": 0.127}, {"sequence": "CTACATTC", "binding signal": 0.176}, {"sequence": "GCTTCAAC", "binding signal": 0.127}, {"sequence": "ATTTATAA", "binding signal": 0.333}, {"sequence": "TAAATCTA", "binding signal": 0.308}, {"sequence": "AACGACAG", "binding signal": 0.0268}, {"sequence": "GTAGAGAA", "binding signal": 0.189}, {"sequence": "AAAACTAC", "binding signal": 0.453}, {"sequence": "CCGGTCAC", "binding signal": -0.153}, {"sequence": "CTCTATAC", "binding signal": 0.033}, {"sequence": "ATAAATAA", "binding signal": 0.329}, {"sequence": "ACGTGCTA", "binding signal": 0.0361}]}]}
